BRCT PPI red: qHTS Assay for Inhibitors of BRCT-Phosphoprotein Interaction (Red Fluorophore). actives 0.03% (n = 75,000). BRCT-phosphopeptide binding, red fluorescence polarization. Potency, µM (titrated, usually from 76.9 µM), inactives show at the top dose activity change, negative = inhibition, usual class: inhibitors. Breast cancer type 1 susceptibility protein (Homo sapiens), P38398; note: % is set by controls: 0 for no effect and ±100 for the full control effect
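Fluorescence polarization: 100 nM His-tagged BRCA1 BRCT with 100 nM TAMRA-labelled phospho-BACH1 decapeptide, phosphate buffer pH 7.3 with 150 mM NaCl, DTT, 0.01% Tween 20; 12 min RT. Binding inhibition seen as FP decrease.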
TsaE inh: qHTS Assay for Inhibitors of YjeE | tRNA threonylcarbamoyladenosine biosynthesis protein TsaE (Escherichia coli (strain … | purified YjeE enzyme, qHTS inhibition assay | Potency, µM | actives 0.05% (n = 71,000)
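Purified YjeE (10 uM) with BODIPY Texas Red-labeled ADP probe (2 uM); compounds pin-transferred, 15 min at room temperature. Binding inhibition read as decreased fluorescence polarization; ADP titration as control.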
BRCT PPI green: qHTS Assay for Inhibitors of BRCT-Phosphoprotein Interaction (Green Fluorophore); AID 875, 2007; Breast cancer type 1 susceptibility protein (Homo sapiens), P38398; actives 0.05% (n = 75,000); BRCA1 BRCT-phosphopeptide binding, green fluorescence polarization; Potency, µM (titrated, usually from 76.9 µM), for the others: at the highest dose activity change, negative = inhibition, hits mostly inhibitors;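 note: potency is the fitted concentration of half-maximal effect; plate controls were peptide without protein for full effect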
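Compounds were incubated for 12 min at room temperature with a complex of 100 nM fluorescein-tagged pBACH1 decapeptide and 250 nM His-tagged BRCT protein. Buffer was phosphate pH 7.3 with EDTA, DTT and Tween 20. Disruption of binding lowers the polarization signal.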
Hsp90 Hop PPI: qHTS Assay for Disrupters of an Hsp90 Co-Chaperone Interaction | Hsp90 C-terminal peptide / TPR2A (Hop) interaction, human | AlphaScreen TPR2A-His6 binding biotin-Hsp90 C-terminal peptide | Potency, µM (series often up to 57 µM), for the others: top-dose activity change, negative = inhibition | actives 0.44% (n = 71,000) | AID 595, 2007; active = well fitted curve in either direction with a large enough effect; inconclusive = small, poorly fitted or top-dose-only effect, or another doubt; note: potency is the fitted concentration of half-maximal effect; % is set by controls: 0 for no effect and ±100 for the full control effect
Pol III holo inh: qHTS Assay for Inhibitors of DNA Polymerase III Holoenzyme System | reconstituted DNA polymerase III holoenzyme replication, biochemical | actives 0.25% (n = 71,000) | Potency, µM (highest dose often 57.1 µM), for inactives: at the top dose activity change, negative = inhibition; note: potency is the fitted concentration of half-maximal effect; % is set by controls: 0 for no effect and ±100 for the full control effect
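Reconstituted *E. coli* holoenzyme (0.35 nM Pol III, 1 nM beta, 154 nM SSB, 2 nM primase) was preincubated with compound for 15 min at RT. Synthesis on 1.4 nM ssM13Gori ran 35 min, then was stopped with PicoGreen/EDTA and read as dsDNA fluorescence.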
Tau filament bind: qHTS Assay for Tau Filament Binding; Microtubule-associated protein tau (Homo sapiens), P10636; recombinant tau filaments, thioflavin S fluorescence, 15 h; filaments grown with octadecylsulfate alongside compound; Potency, µM (doses to about 57.1 µM), for the others: top-dose activity change, negative = inhibition; actives 2% (n = 71,000); AID 596, 2007;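 note: potency is the fitted concentration of half-maximal effect; % is set by controls: 0 for no effect and ±100 for the full control effect; actives lower thioflavin S fluorescence by blocking filaments or displacing dye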
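Tau 2 uM in ThS buffer dispensed; compound added; 60 uM ODS added (finals 1 uM tau, 30 uM ODS); 15 h 37 C; fluor ex450/em510.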
Starred values were filed as active, the others as inactive; i = inactive; ? = inconclusive; nt = not tested or not shown; [ ] = another dose, or the depositor's remark. Sampled rows, rich in hits. Any-hit rate of the full collection: about 2.4%. Unless noted, calls come from the whole dose curve; as a rule, active = well fitted curve in the direction sought with a large enough effect; inconclusive = small, poorly fitted or top-dose-only effect, or another doubt; inactive = no such curve, though single readings can be large; an effect the other way counts as inactive or inconclusive.

SMILES	BRCT PPI red	TsaE inh	BRCT PPI green	Hsp90 Hop PPI	Pol III holo inh	Tau filament bind
C[N+](C)(C)CC(=O)N/N=C\c1c(O)ccc2ccccc12	0.0%[15.4 µM]	i	3.3%[15.4 µM]	3.16µM*	-8.1%[11.4 µM]	16.9%[11.4 µM]
CCOC(=O)CCCCC(=O)c1[nH]c(=O)[nH]c1CSc1nc(C)cc(C)n1	-1.3%	i	0.3%	?	-5.3%[11.4 µM]	5.1%[11.4 µM]
COc1cc(NC(=O)C2CCCO2)c(OC)cc1NC(=O)c1ccccc1 (stereo unspecified)	0.7%	i	1.1%	-10.8%	0.5%	25.1µM*
CN(C)CC(C)(C)CNC(=O)c1ccc(-n2c(=O)c(=O)[nH]c3ccccc32)cc1	-1.0%	nt	-4.0%	nt	nt	nt
CN1CCN(c2ncc3nc(-c4ccc(Cl)cc4)c(=O)n(C)c3n2)CC1	-1.0%	i	-2.7%	1.9%	-11.9%	3.16µM*
O=C(c1cc2nc(-c3ccco3)cc(C(F)(F)F)n2n1)N1CCCCCC1	-0.5%	i	-0.7%	5.1%	-2.8%	12.6µM*
CC1CC[C@@]2(OC1)OC1CC3C4CC[C@@H]5CC(O)CC[C@@]5(C)C4CC[C@]3(C)C1C2C (stereo partly specified)	-1.6%	nt	-2.8%[3.08 µM]	nt	nt	nt
Cc1cccc(Nc2ncccc2C(=O)O)c1C	-0.7%	i	0.6%	1.1%	-0.8%	-10.1%
COc1ccc(C(=O)N2CCC3(CC2)CN(CC(C)C)C3)cc1	-0.2%	i	-4.5%	-1.0%	-1.9%	-19.1%
COc1ccc(Oc2ncc3nc(-c4cccc(C#N)c4)c(=O)n(Cc4cccc(OC)c4)c3n2)cc1	-2.7%	i	-4.0%	-7.0%	-4.2%	10µM*
O=C(c1cc2nc(-c3ccco3)cc(C(F)(F)F)n2n1)N1CCCc2ccccc21	0.1%	i	-1.5%	-3.6%	-5.7%	-23.9%
O=C(/C=C\c1ccc(O)cc1)c1ccc(O)cc1O	1.2%	i	6.5%	-5.4%	-7.2%	10.3%
O=C(NCCN1CCOCC1)c1ccc(Cc2nc3ccccc3[nH]2)cc1	-3.1%	nt	-2.6%	nt	nt	nt
COC(=O)N1CCC2(CCCN(C(=O)Nc3cccc(F)c3)C2)CC1	0.5%	i	-0.5%	-23.4%	-3.8%	-3.0%
COc1cc2c(Cc3c4c5c(cc(OC)c(OC)c5c5c(OC)c(OC)ccc35)CCN4C)c3c4c(cc(OC)c(OC)c4c2cc1OC)CCN3C	-0.4%	nt	-0.3%	nt	nt	nt
CCOC(=O)C1=C(CN2CCC(C)CC2)NC(=O)NC1c1ccc(Cl)cc1 (stereo unspecified)	-0.6%	i	1.9%	-8.3%	-5.4%	15.8µM*
CN(C)C(=O)CSc1cccc2cccnc12	-0.2%	i	-0.4%	?	0.2%	-12.2%
Cc1cccc(Nc2ccccc2C(=O)O)c1C	-2.4%	i	-1.4%[3.08 µM]	-3.6%[26 µM]	2.51µM*	-0.6%[25.6 µM]
COc1cccc(Cn2c(=O)c(-c3cccc(C#N)c3)nc3cnc(N4CCN(C)CC4)nc32)c1	1.5%	i	-1.4%	-1.5%	-1.8%	3.16µM*
O=C(c1ccc2nc(-c3ccco3)c(-c3ccco3)nc2c1)N1CCN(c2ccccc2)CC1	-17.8%	i	-12.0%	?	1.5%	1µM*
O=C1c2ccc(O)c(O)c2C(=O)c2c(O)ccc(O)c21	31.6µM*	nt	0.3%[3.08 µM]	nt	nt	nt
O=S(=O)(c1ccccc1)N1CCC2(CC1)CN(c1ccncc1)C2	-1.8%	i	-1.9%	?	2.4%	1.6%
O=C(c1ccncc1)N1CCC2(CCN(Cc3ccccc3)CC2)CC1	-0.9%	i	-4.1%	-2.2%	-8.1%	4.6%
CC(C)CCNC(=O)c1cnn2c(C(F)(F)F)cc(-c3ccco3)nc12	1.2%	i	-0.9%	0.3%	-6.8%	15.8µM*
O=C(c1cc2nc(-c3ccco3)cc(C(F)(F)F)n2n1)N1CCN(c2ccccc2)CC1	-1.3%	i	1.3%	-16.2%	3.8%	10µM*
SMILES	BRCT PPI red	TsaE inh	BRCT PPI green	Hsp90 Hop PPI	Pol III holo inh	Tau filament bind
CCOC(=O)C1=C(CNCc2ccccc2Cl)NC(=O)NC1c1ccc2c(c1)OCO2 (stereo unspecified)	-0.7%	i	7.3%	-11.7%	1.1%	15.8µM*
CN1CCN(Cc2ccc(OCc3ccccc3)cc2)CC1	-0.2%	i	0.4%	-3.8%	-2.2%	0.8%
Cc1ccc(C(=O)OCc2cc3ccccc3[nH]c2=O)cc1	-1.1%	i	-1.8%	-2.9%	-9.8%	4.7%
O=C(c1cc2nc(-c3ccco3)cc(C(F)(F)F)n2n1)N1CCN(c2ccccn2)CC1	-0.5%	i	1.8%	-9.2%	-4.0%	25.1µM*
COc1ccc(CNc2cc(-c3ccccc3Cl)ncn2)c(OC)c1	-1.3%	i	-2.3%	-1.8%	0.8%	3.6%
Cn1c(C(=O)NCCCN2CCCCCC2)cc2c(=O)n(C)c3ccccc3c21	-1.8%	i	6.7%	-4.9%[2.3 µM]	7.94µM*	291.9%
O=C(Nc1cccc(-c2cnc3ccccc3n2)c1)c1ccco1	-0.1%	i	0.4%	-6.5%	-11.2%	31.6µM*
O=C(Nc1cccc(C(=O)N2CCOCC2)c1)c1cncc(Br)c1	-0.3%	i	1.1%	-2.6%	-1.8%	-17.8%
COc1cc(N=Nc2cccc(S(N)(=O)=O)c2)c2ccccc2c1N	-0.4%[15.4 µM]	i	12.1%[15.4 µM]	?	-3.4%[11.4 µM]	1.58µM*
NCCn1c(=O)c(CCc2ccccc2)nc2cncnc21	0.7%	i	-2.0%	-9.0%	-3.2%	-10.7%
O=c1ccc2c(o1)/C(=C/C=C(Cl)Cl)CCC2	-0.2%	i	-2.2%	5.3%[11 µM]	-5.1%[11.4 µM]	2µM*
N#CCCn1c(=O)c(-c2cccs2)nc2cnc(N3CCNCC3)nc21	-0.5%	i	?	3.0%	-1.1%	i
O=C(Nc1cnc2ccccc2c1)c1ccco1	-2.0%	i	-0.9%	-2.9%	-1.3%	-11.1%
O=S(=O)(Nc1cccnc1)c1cccc2cccnc12	0.0%	i	-1.9%	-1.8%	-3.5%	-16.9%
Cc1ccc(O)c(-c2cc3ccccc3[nH]2)c1	-1.5%	i	-0.1%	-12.6%[11 µM]	-1.2%[11.4 µM]	2.51µM*
CS(=O)(=O)N1CCC2(CC1)CN(C(=O)Nc1cccc(F)c1)C2	0.5%	?	-5.1%	?	-1.1%	12.6µM*
c1ccc2cc(NCNc3ccc4ccccc4c3)ccc2c1	-0.1%[15.4 µM]	i	-0.1%[15.4 µM]	?	-10.2%[11.4 µM]	2.51µM*

Assay outcomes as filed in PubChem.
